PubChem BioAssay (NCI)
Values joined by “and” are separate entries in the source; they are usually repeats but may differ in a detail not shown here. Equal values may be shown once. The panel holds about 79,000 compounds, 15% with a hit somewhere; the sample as a whole holds those more often. A number with no mark means an inactive call. Active and inactive are the calls of the source. No stated cut-off is given here; in the data, active means growth inhibition above about 70%; inactive means the rest.

Assays:
[1] = NCI Yeast Anticancer Drug Screen. Data for the rad50 strain (AID 155);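 further: 0% = growth of vehicle-only cultures of the same strain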; conditions: S. cerevisiae rad50 strain growth inhibition; at 50.0 µM; stronger effect = higher value
In short: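 Compounds were tested on a yeast strain with an engineered DNA damage repair alteration; the reported value is growth inhibition normalised to vehicle treatment.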

[2] = NCI Yeast Anticancer Drug Screen. Data for the mec2-1 strain (AID 157); conditions: S. cerevisiae mec2-1 strain, stronger effect = higher value
In short: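 Readout is yeast growth inhibition, normalised to vehicle-treated controls, in the mec2-1 strain exposed to compound.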

[3] = NCI Yeast Anticancer Drug Screen. Data for the sgs1 mgt1 strain (AID 161);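 further: 0% = growth of cultures given vehicle only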; conditions: S. cerevisiae sgs1 mgt1 strain, stronger effect = higher value
In short: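 Percent growth inhibition was derived by comparing compound-exposed mutant yeast with vehicle-exposed cultures. The strain carries alterations in DNA damage repair.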

[4] = NCI Yeast Anticancer Drug Screen. Data for the cln2 rad14 strain (AID 165);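 further: 0% = growth equal to vehicle treated cultures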; conditions: S. cerevisiae cln2 rad14 strain, stronger effect = higher value
In short: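 Relative to vehicle controls, growth inhibition of compound-treated cln2 rad14 yeast was recorded.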

[5] = NCI Yeast Anticancer Drug Screen. Data for the mlh1 rad18 strain (AID 175); conditions: S. cerevisiae mlh1 rad18 strain growth inhibition, stronger effect = higher value
In short: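 Test agents were incubated with a yeast strain of defined genotype (DNA damage repair defect). Inhibition of growth was derived by comparison with vehicle-exposed cultures.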

[6] = NCI Yeast Anticancer Drug Screen. Data for the bub3 strain (AID 167); conditions: S. cerevisiae bub3 mutant strain, stronger effect = higher value
In short: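 Growth of a checkpoint-deficient yeast mutant is measured after compound exposure. Values represent inhibition relative to vehicle.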

[7] = at 5.0 µM (retest, dose inferred, filed as 0.5)
[8] = at 50.0 µM (retest, dose inferred, filed as 5.0)

Question: Which growth inhibition [1] does the source give for `COc1cc(-c2[nH]ccc2Cl)oc1C1=C2N=C3C=C2C(C(C)C)C1CCCCCCCC3` (configuration not stated) here?
Answer: 85.3% (active)

Question: And the growth inhibition ([2]; at 50.0 µM)?
Answer: 83.6% (active)

Question: What about the growth inhibition ([3]; at 50.0 µM) of the same compound?
Answer: 89% (active)

Question: What about the growth inhibition ([4]; at 50.0 µM) of the same compound?
Answer: 89.1% (active)

Question: What about the growth inhibition ([5]; at 50.0 µM) of the same compound?
Answer: 89.6% (active)

Question: What does the source list for `CCC(Cl)COP(=O)(OCC(Cl)CC)O/C(C)=C(\C)OP(=S)(OCC(Cl)CC)OCC(Cl)CC` (configuration not stated)?
Answer: growth inhibition [1]: 86.5% (active); growth inhibition ([2]; at 50.0 µM): 93.2% (active); growth inhibition ([3]; at 50.0 µM): 93.8% (active); growth inhibition ([4]; at 50.0 µM): 99.2% (active); growth inhibition ([5]; at 50.0 µM): 96.8% (active)

Question: With `Cc1cc(N(CCCl)CCCl)ccc1C=Nc1ccccc1C(=O)O` as the compound, how does the growth inhibition [1] read?
Answer: 27.4%

Question: And the growth inhibition ([2]; at 50.0 µM)?
Answer: 3.9%

Question: And the growth inhibition ([3]; at 50.0 µM)?
Answer: 28.4%

Question: What about the growth inhibition ([6]; at 50.0 µM) of the same compound?
Answer: 2.65%

Question: What about the growth inhibition ([5]; at 50.0 µM) of the same compound?
Answer: 29.1%

Question: For `O=C(O)[C@@H]1C2CCC(C[C@@H]1O)N2C(=O)c1ccccc1` (some centres not stated), which growth inhibition [1] is on record?
Answer: -12.8%

Question: What about the growth inhibition ([2]; at 50.0 µM) of the same compound?
Answer: -3.55%

Question: And the growth inhibition ([3]; at 50.0 µM)?
Answer: 2.85%

Question: And the growth inhibition ([6]; at 50.0 µM)?
Answer: -15.4%

Question: And the growth inhibition ([5]; at 50.0 µM)?
Answer: -1.2%

Question: Which results are given for `[O-]c1n[n+](C2CCCCC2)no1`?
Answer: growth inhibition [1]: -11.4%; growth inhibition ([2]; at 50.0 µM): -7.6%; growth inhibition ([3]; at 50.0 µM): -45.7%; growth inhibition ([4]; at 50.0 µM): -31.1%; growth inhibition ([5]; at 50.0 µM): -13.4%

Question: What does the source list for `Cc1cc(OCC2=NCCN2)c(C)c(C)c1Cl`?
Answer: growth inhibition [1]: 44.3%; growth inhibition ([2]; at 50.0 µM): 26.9%; growth inhibition ([3]; at 50.0 µM): 36.1%; growth inhibition ([4]; at 50.0 µM): 51%; growth inhibition ([5]; at 50.0 µM): 79.3% (active)

Question: For `CP(O)(=S)C1CCCCC1` (configuration not stated) (tested in a mixture with another compound), which growth inhibition [1] is on record?
Answer: 26.8%

Question: What about the growth inhibition ([2]; at 50.0 µM) of the same compound?
Answer: 1.1%

Question: And the growth inhibition ([3]; at 50.0 µM)?
Answer: -4.85%

Question: And the growth inhibition ([6]; at 50.0 µM)?
Answer: 18.7%

Question: What about the growth inhibition ([5]; at 50.0 µM) of the same compound?
Answer: 13.8%

Question: With `O=P(CCl)(Oc1ccc(Cl)cc1)Oc1ccc(Cl)cc1` as the compound, how does the growth inhibition [1] read?
Answer: 20.6%

Question: And the growth inhibition ([2]; at 50.0 µM)?
Answer: 16.1%

Question: What about the growth inhibition ([3]; at 50.0 µM) of the same compound?
Answer: 6%

Question: And the growth inhibition ([6]; at 50.0 µM)?
Answer: 7.5%

Question: What about the growth inhibition ([5]; at 50.0 µM) of the same compound?
Answer: -10.2%

Question: For `O=C(CCl)N(CCO)CCO`, which growth inhibition [1] is on record?
Answer: -0.85%

Question: What about the growth inhibition ([2]; at 50.0 µM) of the same compound?
Answer: 1.5%

Question: And the growth inhibition ([3]; at 50.0 µM)?
Answer: -2.4%

Question: What about the growth inhibition ([6]; at 50.0 µM) of the same compound?
Answer: 6.3%

Question: And the growth inhibition ([5]; at 50.0 µM)?
Answer: 0.95%

Question: With `O=C1CC2OCC=C3CN4CCC56c7ccccc7N1C5C2C3CC46` (configuration not stated) as the compound, how does the growth inhibition [1] read?
Answer: 9.65%

Question: What about the growth inhibition ([2]; at 50.0 µM) of the same compound?
Answer: 2.3%

Question: What about the growth inhibition ([3]; at 50.0 µM) of the same compound?
Answer: 4.15%

Question: And the growth inhibition ([6]; at 50.0 µM)?
Answer: 8.9%

Question: What about the growth inhibition ([5]; at 50.0 µM) of the same compound?
Answer: -9.25%

Question: Which growth inhibition [1] does the source give for `COc1ccc(C[C@@H]2NC[C@@H](O)[C@@H]2OC(C)=O)cc1` here?
Answer: 91.3% (active)

Question: And the growth inhibition ([2]; at 50.0 µM)?
Answer: 93.2% (active)

Question: And the growth inhibition ([3]; at 50.0 µM)?
Answer: 93.2% (active)

Question: What about the growth inhibition ([4]; at 50.0 µM) of the same compound?
Answer: 91.8% (active)

Question: And the growth inhibition ([6]; at 50.0 µM)?
Answer: 92.2% (active)

Question: What about the growth inhibition ([5]; at 50.0 µM) of the same compound?
Answer: 91.3% (active)

Question: With `COc1cc2[nH]cc(CN(C)C)c2cc1OC` as the compound, how does the growth inhibition [1] read?
Answer: 3%

Question: And the growth inhibition ([2]; at 50.0 µM)?
Answer: -0.55%

Question: What about the growth inhibition ([3]; at 50.0 µM) of the same compound?
Answer: -11.2%

Question: What about the growth inhibition ([6]; at 50.0 µM) of the same compound?
Answer: -0.25%

Question: And the growth inhibition ([5]; at 50.0 µM)?
Answer: -7.35%

Question: With `CCOP1(=S)NNP(=S)(OCC)NN1` (configuration not stated) as the compound, how does the growth inhibition [1] read?
Answer: -2.75%

Question: What about the growth inhibition ([2]; at 50.0 µM) of the same compound?
Answer: -11.5%

Question: And the growth inhibition ([3]; at 50.0 µM)?
Answer: -3.75%

Question: And the growth inhibition ([4]; at 50.0 µM)?
Answer: 18.4%

Question: What about the growth inhibition ([5]; at 50.0 µM) of the same compound?
Answer: 8.85%

Question: Which results are given for `CC(C)OC(=O)Nc1cccc(Cl)c1`?
Answer: growth inhibition [1]: 25.9%; growth inhibition ([2]; at 50.0 µM): 1.75%; growth inhibition ([3]; at 50.0 µM): 23.9%; growth inhibition ([4]; at 50.0 µM): -3.85%; growth inhibition ([5]; at 50.0 µM): 4.5%

Question: For `NC(=O)C(CBr)NCc1ccccc1` (configuration not stated), which growth inhibition [1] is on record?
Answer: -0.1%

Question: And the growth inhibition ([2]; at 50.0 µM)?
Answer: -13.6%

Question: And the growth inhibition ([3]; at 50.0 µM)?
Answer: -6.15%

Question: And the growth inhibition ([4]; at 50.0 µM)?
Answer: -27.8%

Question: What about the growth inhibition ([5]; at 50.0 µM) of the same compound?
Answer: -10.6%

Question: Which growth inhibition [1] does the source give for `c1ccc2c(c1)[Se]c1ccccc1[Se]2` here?
Answer: -14.2%

Question: And the growth inhibition ([2]; at 50.0 µM)?
Answer: -22.8%

Question: And the growth inhibition ([3]; at 50.0 µM)?
Answer: 0.65%

Question: And the growth inhibition ([4]; at 50.0 µM)?
Answer: 8.55%

Question: And the growth inhibition ([5]; at 50.0 µM)?
Answer: -7.45%

Question: For `CCOP(O)(=S)OCC`, which growth inhibition [1] is on record?
Answer: 16.8% and 9.55% and 2.25%

Question: What about the growth inhibition ([2]; at 50.0 µM) of the same compound?
Answer: 23.4% and 10.2% and 2.35%

Question: What about the growth inhibition ([3]; at 50.0 µM) of the same compound?
Answer: 11.6% and 7.65% and -4.2%

Question: And the growth inhibition ([6]; at 50.0 µM)?
Answer: -15.8% and -14.5% and -14%

Question: What about the growth inhibition ([5]; at 50.0 µM) of the same compound?
Answer: 17% and 18.8% and 3.2%

Question: For `CC1=CC(=O)NP(=O)(Oc2ccc(C)cc2)N1` (configuration not stated), which growth inhibition [1] is on record?
Answer: -7.7%

Question: What about the growth inhibition ([2]; at 50.0 µM) of the same compound?
Answer: 16.1%

Question: What about the growth inhibition ([3]; at 50.0 µM) of the same compound?
Answer: -4.65%

Question: What about the growth inhibition ([4]; at 50.0 µM) of the same compound?
Answer: -0.75%

Question: What about the growth inhibition ([6]; at 50.0 µM) of the same compound?
Answer: -25.3%

Question: And the growth inhibition ([5]; at 50.0 µM)?
Answer: -4.4%

Question: What does the source list for `O=[N+]([O-])c1ccc(/C=N\NP(Br)(c2ccccc2)(c2ccccc2)c2ccccc2)cc1`?
Answer: growth inhibition [1]: 15.4%; growth inhibition ([3]; at 50.0 µM): 26.9%; growth inhibition ([4]; at 50.0 µM): 3.95%; growth inhibition ([6]; at 50.0 µM): -2.5%; growth inhibition ([5]; at 50.0 µM): 4.75%

Question: Which growth inhibition ([2]; at 50.0 µM) does the source give for `CCOC(=O)C1(O)N=C(c2ccccc2)c2ccccc2-n2cccc21` (configuration not stated) here?
Answer: -45.2%

Question: What about the growth inhibition ([3]; at 50.0 µM) of the same compound?
Answer: -2.6%

Question: And the growth inhibition ([4]; at 50.0 µM)?
Answer: -23.9%

Question: And the growth inhibition ([6]; at 50.0 µM)?
Answer: 10.2%

Question: And the growth inhibition ([5]; at 50.0 µM)?
Answer: -3.2%

Question: With `Oc1c(Cl)cc(Cl)cc1Cl.[Cu+2]` as the compound, how does the growth inhibition [2, 7] read?
Answer: -28%

Question: What about the growth inhibition [2, 8] of the same compound?
Answer: 98% (active)

Question: And the growth inhibition ([2]; at 50.0 µM)?
Answer: 99.5% (active)

Question: What about the growth inhibition [3, 7] of the same compound?
Answer: -4%

Question: And the growth inhibition [3, 8]?
Answer: 94% (active)

Question: What about the growth inhibition ([3]; at 50.0 µM) of the same compound?
Answer: 99.8% (active)

Question: What about the growth inhibition [4, 7] of the same compound?
Answer: -9%

Question: What about the growth inhibition [4, 8] of the same compound?
Answer: 97% (active)

Question: What about the growth inhibition ([4]; at 50.0 µM) of the same compound?
Answer: 98.2% (active)

Question: What about the growth inhibition [6, 7] of the same compound?
Answer: -10%

Question: What about the growth inhibition [6, 8] of the same compound?
Answer: 97% (active)

Question: And the growth inhibition ([6]; at 50.0 µM)?
Answer: 99.5% (active)

Question: And the growth inhibition [5, 7]?
Answer: 0%

Question: What about the growth inhibition [5, 8] of the same compound?
Answer: 98% (active)

Question: And the growth inhibition ([5]; at 50.0 µM)?
Answer: 99.3% (active)

Question: What does the source list for `COc1ccc2c3c1OC1C4(OC)CCC5(c6c(O)ccc(O)c64)C(C2)N(C)CCC315` (configuration not stated)?
Answer: growth inhibition ([2]; at 50.0 µM): 4%; growth inhibition ([3]; at 50.0 µM): 7.2%; growth inhibition ([4]; at 50.0 µM): 13.3%; growth inhibition ([6]; at 50.0 µM): -6.4%; growth inhibition ([5]; at 50.0 µM): 4.15%
